Screening results as filed in PubChem BioAssay.
CYP2C9 inhib: blocks human cytochrome P450 2C9 | P11712 | CYP2C9 Supersomes, luciferin-H conversion, luminescence | inhibition, % at 5 µM | 96,000 compounds, 20% hits | AID 777;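 active = blocking of liver enzyme CYP2C9 beyond about 50% at 5 µM, limit read from the data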
CYP2C19 inh: blocks human cytochrome P450 2C19; P33261; inhibition, % at 5 µM; 96,000 compounds, 21% hits; CYP2C19 Supersomes, luciferin-H EGE luminescence, 30 min;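 active = CYP2C19 inhibition above a set limit at 5 µM in the primary screen, cut at about 50% in these data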;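 also: plate controls were negative control wells for no effect and 2.5 mM tranylcypromine positive control for full effect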
Target sequence (P33261 whole entry, looked up): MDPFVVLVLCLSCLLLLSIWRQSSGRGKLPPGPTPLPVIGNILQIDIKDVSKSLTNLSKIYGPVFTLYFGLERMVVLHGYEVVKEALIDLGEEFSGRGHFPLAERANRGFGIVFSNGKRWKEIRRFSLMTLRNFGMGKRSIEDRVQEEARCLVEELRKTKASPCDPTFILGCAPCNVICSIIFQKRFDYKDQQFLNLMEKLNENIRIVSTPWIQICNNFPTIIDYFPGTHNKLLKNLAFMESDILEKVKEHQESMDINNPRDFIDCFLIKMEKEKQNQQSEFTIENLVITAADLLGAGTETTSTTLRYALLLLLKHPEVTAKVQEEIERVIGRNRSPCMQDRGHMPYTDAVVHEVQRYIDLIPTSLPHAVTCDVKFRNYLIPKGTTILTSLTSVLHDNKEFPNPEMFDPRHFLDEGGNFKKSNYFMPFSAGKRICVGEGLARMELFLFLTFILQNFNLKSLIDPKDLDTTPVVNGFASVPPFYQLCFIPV
CYP2C9 activ: CYP2C9 (human) activation; 96,000 compounds, 1.4% hits; activation factor at 5 µM; P11712; recombinant CYP2C9, luciferin-H conversion, luminescence; hits give high values; factor 1 = untreated enzyme, 0 = blocked;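 active = activation factor of 2 or more for CYP2C9 at a 5 µM dose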;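 also: 0 = sulfaphenazole-blocked wells and 1 = vehicle-only wells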
Cav3 T inh: human Cav3.2 channel inhibition, primary screen | 100,000 compounds, 4% hits | B-score at 10 µM | O95180 | Cav3.2-expressing cells, Fluo-4 calcium fluorescence FDSS; hits give low values | AID 449739;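 active = single-dose well whose peak fluorescence ratio is a statistical outlier from its plate by either plate-standardised score or position-corrected B-score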
CYP2C19 activ: increases human CYP2C19 enzyme activity | P33261 | recombinant CYP2C19, luciferin-H EGE luminescence; hits give high values; 0 = fully inhibited enzyme, 1 = untreated enzyme | activation factor at 5 µM | 96,000 tested, under 10 active;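 active = activation factor of at least 2 at 5 µM in the primary screen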;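 also: 0 = wells with 2.5 mM tranylcypromine and 1 = vehicle-only wells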
* marks the source's active call; other numbers are inactive results. An excerpt weighted towards active compounds, which were near 27% of everything screened.

Cc1ccccc1S(=O)(=O)Cc1ccc(C(=O)O)o1 was read as CYP2C9 inhib -13, CYP2C19 inh -16, CYP2C9 activ 1.1, Cav3 T inh 1.2 and CYP2C19 activ 1.2.
`c1ccc(-c2nnc3ccc(N4CCC5(CC4)OCCO5)nn23)cc1` gave CYP2C9 inhib 48, CYP2C19 inh 10, CYP2C9 activ 0.5, Cav3 T inh -1.7 and CYP2C19 activ 0.9.
CCc1c(C(=O)N/N=C/c2ccc(C)o2)csc1C was read as Cav3 T inh 0.056.
Clc1ccc(CSc2nnc(CNc3cccc(Cl)c3)o2)cc1 was read as CYP2C9 inhib 25, CYP2C19 inh 53*, CYP2C9 activ 0.7 and CYP2C19 activ 0.5.
`Cc1nc(CS(=O)(=O)c2ccccc2)cc(Sc2ccc(Cl)cc2)n1` gave CYP2C9 inhib -29, CYP2C19 inh -24, CYP2C9 activ 1.3, Cav3 T inh -0.78 and CYP2C19 activ 1.2.
CCOC(=O)c1[nH]c2c(c1C)C(=O)CC(c1ccc(OCC)c(OC)c1)C2 (stereo not drawn) was read as CYP2C9 inhib 90*, CYP2C19 inh 76*, CYP2C9 activ 0.1, Cav3 T inh 0.97 and CYP2C19 activ 0.2.
For COC(=O)COc1ccc(-c2nn(C)c(=O)c3ccccc23)cc1 the results were CYP2C9 inhib 44, CYP2C19 inh 43, CYP2C9 activ 0.6, Cav3 T inh 0.35 and CYP2C19 activ 0.6.
For Nc1ccc(CN2CCCCCC2)cc1 the results were Cav3 T inh 0.56.
`Cc1cc(S(=O)(=O)N2CCN=C2c2ccccc2)ccc1F` gave CYP2C9 inhib 65*, CYP2C19 inh 95*, CYP2C9 activ 0.4, Cav3 T inh -0.43 and CYP2C19 activ 0.1.
Screening O=C(O)c1cnn(-c2ccccc2)c1-n1cccc1 returned Cav3 T inh 0.19.
`COc1cc(OC)c2nc(C)c3c(c2c1)N(c1ccc(O)cc1)CC3` gave CYP2C9 inhib 0, CYP2C19 inh 27, CYP2C9 activ 1 and CYP2C19 activ 0.7.
For COc1ccccc1N1CCN(C(=O)c2cc(C3CC3)on2)CC1 the results were CYP2C9 inhib 77*, CYP2C19 inh 81*, CYP2C9 activ 0.2, Cav3 T inh -0.43 and CYP2C19 activ 0.2.
For CC(Sc1nc(N2CCOCC2)nc(N2CCOCC2)n1)C(=O)Nc1ccccc1 (stereo not drawn) the results were CYP2C9 inhib 79*, CYP2C19 inh 32, CYP2C9 activ 0.2, Cav3 T inh 0.14 and CYP2C19 activ 0.7.
For CSC1=NCCN1C(=O)c1ccc(S(=O)(=O)N(C)C)cc1 the results were CYP2C9 inhib 6, CYP2C19 inh 15, CYP2C9 activ 0.9, Cav3 T inh 1.1 and CYP2C19 activ 0.8.
COc1ccccc1N1CCN(C(=O)c2c(C)cc(=O)oc2C)CC1 was read as CYP2C9 inhib -5, CYP2C19 inh 15, CYP2C9 activ 1.1, Cav3 T inh 0.041 and CYP2C19 activ 0.8.
For C/C(=N\N=C(/N)SC1CC(=O)N(c2ccccc2)C1=O)c1cccs1 (stereo not drawn) the results were CYP2C9 inhib 56*, CYP2C19 inh 29, CYP2C9 activ 0.4, Cav3 T inh -2.2 and CYP2C19 activ 0.7.
`C[C@@H](NCCc1ccc(O)cc1)[C@@H](O)c1ccc(O)cc1` gave Cav3 T inh 0.23.
CCNc1cc2oc(=O)c(CN3CCOCC3)c(C)c2cc1C was read as CYP2C9 inhib -227, CYP2C19 inh 22, CYP2C9 activ 3.3*, Cav3 T inh -0.6 and CYP2C19 activ 0.8.
For CCOC(=O)NC1(C(F)(F)F)C(=O)N(Cc2ccccn2)C2=C1C(=O)CC(C)(C)C2 (stereo not drawn) the results were CYP2C9 inhib -10, CYP2C19 inh 14, CYP2C9 activ 1.1, Cav3 T inh -1.1 and CYP2C19 activ 0.9.
For COc1ccc(COc2ccsc2C(=O)Nc2ccc(Cl)c(Cl)c2)cc1 the results were CYP2C9 inhib 55*, CYP2C19 inh 34, CYP2C9 activ 0.4, Cav3 T inh -2 and CYP2C19 activ 0.7.
For Cc1ccc(OCc2nc(C#N)c(NCc3ccc4c(c3)OCO4)o2)cc1 the results were CYP2C9 inhib 99*, CYP2C19 inh 98*, CYP2C9 activ 0, Cav3 T inh -6.5* and CYP2C19 activ 0.
For CCS(=O)(=O)NCC(c1cccnc1)N1CCN(c2ccccc2OC)CC1 (stereo not drawn) the results were CYP2C9 inhib -17, CYP2C19 inh 7, CYP2C9 activ 1.2, Cav3 T inh 0.3 and CYP2C19 activ 0.9.
O=C(CSc1nnc(-c2ccccn2)n1-c1ccc(Cl)cc1)Nc1ccc2c(c1)OCO2 was read as CYP2C9 inhib 1, CYP2C19 inh -8, CYP2C9 activ 1, Cav3 T inh -0.23 and CYP2C19 activ 1.1.
For O=C(C1CCCN1S(=O)(=O)c1cccc2cccnc12)N1CCn2c1nc1ccccc12 (stereo not drawn) the results were CYP2C9 inhib 58*, CYP2C19 inh 0, CYP2C9 activ 0.4, Cav3 T inh 0.92 and CYP2C19 activ 1.
Screening Cc1sc2nc(SCC(=O)N(C)Cc3ccccc3)n(-c3ccccc3)c(=O)c2c1C returned CYP2C9 inhib 15, CYP2C19 inh 2, CYP2C9 activ 0.9, Cav3 T inh -0.11 and CYP2C19 activ 1.
`CC(C)n1c(N2CCN(C(=O)Nc3ccccc3)CC2)nc2ccccc21` gave CYP2C9 inhib 52*, CYP2C19 inh 36, CYP2C9 activ 0.5, Cav3 T inh -1.5 and CYP2C19 activ 0.6.
For Cc1nn(CC(=O)NC(C)c2ccccc2)c(=O)c2ccccc12 (stereo not drawn) the results were CYP2C9 inhib -54, CYP2C19 inh 13, CYP2C9 activ 1.5, Cav3 T inh -0.16 and CYP2C19 activ 0.9.
CC1(C)CC(=O)C(C=NCCN2CCN(C(=S)Nc3ccc(F)cc3)CC2)=C(O)C1 was read as CYP2C9 inhib 18, CYP2C19 inh 75*, CYP2C9 activ 0.8, Cav3 T inh 1.1 and CYP2C19 activ 0.2.
`Cc1ccc(C)c2c1sc(=NC(=O)CN1C(=O)CCC1=O)n2C` gave CYP2C9 inhib -27, CYP2C19 inh -25, CYP2C9 activ 1.3, Cav3 T inh 0.012 and CYP2C19 activ 1.3.
COc1ccc(-c2ccc(-c3nnc(-c4ccncc4)o3)cc2)cc1 was read as CYP2C9 inhib 35, CYP2C19 inh 53*, CYP2C9 activ 0.7 and CYP2C19 activ 0.5.
`CCCn1[nH]cc(SC)c(=O)c1=O` gave CYP2C9 inhib -3, CYP2C19 inh 0, CYP2C9 activ 1, Cav3 T inh -0.14 and CYP2C19 activ 1.
`CCOC(=O)C1Nc2c(F)cc(C)cc2C2c3ccccc3CC12` (stereo not drawn) gave Cav3 T inh 0.2.
